Experimental data reported in PubChem BioAssay AID652039 (The Scripps Research Institute Molecular Screening Center, 2013).
Out of some 370,000 compounds screened, about 3,300 (0.89%) were called active.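 How the source made its calls: active means activation above the mean of all tested compounds plus 3 SD, computed per campaign excluding outliers beyond control limits (cut at about 13% in these data); inactive means the rest.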 For the sample, actives were picked, then their nearest neighbours and some compounds at random.

target: Kallikrein-7 (Homo sapiens) (UniProt P49862); experiment: proKLK7 zymogen activators, primary screen, biochemical, fluorescence intensity (AID 652039); details: purified proKLK7, EDANS-DABCYL substrate fluorescence; at 7 µM; active compounds read high; 100% is mature enzyme control, 0% vehicle
Sequence (P49862 whole entry, looked up): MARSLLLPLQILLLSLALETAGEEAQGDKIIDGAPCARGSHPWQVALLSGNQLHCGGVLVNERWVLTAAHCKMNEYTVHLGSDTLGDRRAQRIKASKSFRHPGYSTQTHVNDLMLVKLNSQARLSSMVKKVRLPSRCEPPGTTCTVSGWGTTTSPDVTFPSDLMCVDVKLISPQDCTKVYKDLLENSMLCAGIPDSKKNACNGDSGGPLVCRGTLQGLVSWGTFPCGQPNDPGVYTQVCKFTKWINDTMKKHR

Row | SMILES | activation
1 | COc1cccc2oc(CCc3ccccc3)cc(=O)c12 | 2.15% (inactive)
2 | O=C(c1cc(-c2ccco2)nc2ccccc12)N(Cc1nnc(-c2ccc(Cl)cc2)o1)C1CC1 | -60.5% (inactive)
3 | CC(=O)O[C@@]1(C(C)=O)CCC2[C@H]3C=C(C)C4=CC(=O)CC[C@@]4(C)C3CC[C@]21C (stereo partly drawn) | 0.5% (inactive)
4 | O=C1OCCN1C(=O)[C@H]1[C@H](c2ccccc2)C(c2ccc(F)cc2)=NN1c1ccccc1 | -23.2% (inactive)
5 | CCC(=O)Nc1ccc2c(c1)C(=O)N(C)[C@@H]1CC[C@@H](CC(=O)NCCc3ccccc3)O[C@H]1CO2 | -0.14% (inactive)
6 | Oc1ccc2ccc3cccc[n+]3c2c1 | 16.2% (active)
7 | O=C(OC1CCOC1=O)c1ccc(-c2nc3ccccc3s2)s1 (stereo not drawn) | 25.6% (active)
8 | COc1ccnc(C(=O)N2CCC(Oc3cccnc3)CC2)c1 | 0.48% (inactive)
9 | Cc1ccccc1NC(=O)Cn1nnc(-c2ccccc2F)n1 | -0.28% (inactive)
10 | COC(=O)c1cc(C(=O)OC)cc(N2C(=O)CC(N3CCN(c4ccccc4)CC3)C2=O)c1 (stereo not drawn) | -0.42% (inactive)
11 | Cc1cc(=O)oc2c3c(cc(OCC(=O)NCc4ccccn4)c12)OC(C)(C)CC3 | 12.5% (inactive)
12 | CN1CCCc2nc(-c3ccccc3)ccc21 | 7.88% (inactive)
13 | CSc1ccc(C=Nn2c(-c3ccc(F)cc3)n[nH]c2=S)cc1 | -0.19% (inactive)
14 | COC(=O)[C@]12C[C@H](CC(=O)NCc3ccccc3)C(=O)N(CCc3ccc(OC)c(OC)c3)C1=C[C@H](C(C)(C)C)O[C@@H]2C | 0.13% (inactive)
15 | CN1[C@H](Cc2ccccc2)COc2cccc(N3CCSCC3)c2S1(=O)=O | 0.48% (inactive)
16 | Clc1ccc(C(Cn2ccnc2)OCc2ccsc2Cl)c(Cl)c1 (stereo not drawn) | 0.44% (inactive)
17 | CCOc1ccc(N2C(=O)CC(N(O)c3ccccc3)C2=O)cc1 (stereo not drawn) | 95.9% (active)
18 | COc1c(N2CCN(C(=S)Nc3ccccc3F)C(C)C2)c(F)cc2c(=O)c(C(=O)O)cn(C3CC3)c12 (stereo not drawn) | 17.9% (active)
19 | CCCN(CC(=O)NC(=O)NC1CCCCC1)CC(=O)Nc1cc(Cl)ccc1Cl | 24.4% (active)
20 | CN(C)c1cc(-c2ccc(F)cc2)oc(=O)c1Cl | -0.37% (inactive)
21 | CC(C)N1CCCCC(NC(=O)C(C)(C)C)C1=O (stereo not drawn) | -0.28% (inactive)
22 | C#CCNC(=O)C[C@H]1C[C@@]2(C(=O)OC)C(=C[C@H](C(C)C)O[C@@H]2C2CC2)N(Cc2ccco2)C1=O | 0.24% (inactive)
23 | Cc1ccc(-n2c(SCC(=O)Nc3ccc(S(=O)(=O)Nc4nccs4)cc3)nnc2-c2cccnc2)cc1 | 0.82% (inactive)
